Anthrax LF prot = Bacillus anthracis LF protease inhibitors, primary screen, biochemical, multiplex microsphere, MLPCN library; AID 588501, 2011; 360,000 tested, 0.12% active; multiplex microsphere protease cleavage assay; inhibition, % at 10 µM; Lethal factor (Bacillus anthracis), P15917
BoNT F protease = BoNT/F light chain protease inhibitors, primary screen, biochemical, flow cytometry, MLPCN library; 360,000 tested, 0.22% active; Multiplex microsphere protease cleavage assay; inhibition, % at 10 µM; AID 588497, 2011; in the data active means inhibition above about 35%, passing the limit was not always enough; inconclusive means no clear call, values can overlap the other calls
BoNT-A LC inh2 = BoNT/A light chain protease inhibitors, primary screen, biochemical, flow cytometry, MLPCN library; 360,000 tested, 0.17% active; AID 588499, 2011; inhibition, % at 10 µM; Botulinum neurotoxin type A light chain protease (Clostridium botulinum A str. ATCC 3502); multiplex microsphere protease substrate cleavage
Bead autofluor = flagged as autofluorescent in microsphere protease counterscreen; compound autofluorescence counterscreen, microsphere flow cytometry; hits give high values; fluorescence intensity (no concentration beside the values); 360,000 tested, 3.1% active; in the data active means fluorescence intensity above about 16000; inconclusive means no clear call, values can overlap the other calls
Each line names hits and unclear results; the compound was inactive in the other large screens. Hits are enriched below; roughly 3.5% of the tested compounds scored in any of these assays. Unless noted, no stated cut-off is given here; in the data, active means inhibition above about 30%; inconclusive means no clear call, values can overlap the other calls; inactive means below that.

CCOC(=O)c1oc2cccc(O)c2c1CN1CCOCC1	none
Cc1ccc(CN(C(=O)c2csnn2)C(C(=O)NC2CCCC2)c2cccnc2)cc1 (stereo not drawn)	none
CC1(C)CC(NC(=O)C23CCC(C)(C(=O)C2)C3(C)C)CC(C)(C)N1 (stereo not drawn)	Bead autofluor 21112
CC1CCCN(C(=O)Cn2c(-c3nonc3N)nc3ccccc32)C1 (stereo not drawn)	Bead autofluor 18146
O=C(Cn1cc(COc2ccc(Cl)c(Cl)c2)nn1)NS(=O)(=O)c1ccccc1OC(F)(F)F	none
CC(C)Sc1nc(O)c(Cc2ccccc2)c(=O)[nH]1	Bead autofluor 20324
O=C(O)CCCN1C(=O)/C(=C/c2ccc(-c3nc4ccccc4s3)o2)SC1=S	Anthrax LF prot 39.8, BoNT-A LC inh2 30.3
O=C(CCl)Nc1ccccc1C(=O)NCc1ccccc1	none
COc1ccc(CCNC(=O)CSc2nnc(Cn3c(=O)sc4ccccc43)n2C)cc1OC	BoNT-A LC inh2 inconclusive, Bead autofluor 24341
CCCn1c(SCC(=O)N2CCCc3ccccc32)nc2c1c(=O)n(C)c(=O)n2C	Bead autofluor 21086
CCCCCc1c(O)nc(SCCN(CC)CC)[nH]c1=O	none
CCOC(=O)C1=C(C)NC(=O)NC1c1ccc(F)cc1 (stereo not drawn)	none
Cc1nc(N)sc1-c1csc(Nc2ccc(Cl)cn2)n1	Bead autofluor 16519
Cc1cc(NC(=O)Cn2cc(C(F)(F)F)cc(Cl)c2=O)no1	BoNT-A LC inh2 inconclusive, Bead autofluor 21524
COCCCN(C(=O)c1cc2c(s1)CCCCC2)c1c(N)n(Cc2ccccc2)c(=O)[nH]c1=O	none
CC1CCN(C(=O)COC(=O)c2ccc(Cl)nc2)CC1	none
Cc1ccc(-c2nnc(SCC(=O)O)n2N)cc1	BoNT-A LC inh2 inconclusive, Bead autofluor 22439
COc1cccc(N2CCN(C(=O)C3C4C=CC5(CN(Cc6ccccc6Cl)C(=O)C35)O4)CC2)c1 (stereo not drawn)	Bead autofluor 23129
COCc1cc(C)nc2sc(C(=O)Nc3cccc(OC)c3)c(N)c12	BoNT F protease inconclusive
CC1CCN(S(=O)(=O)c2ccc3c(c2)c(=O)c(C(=O)NC2CCCC2)cn3C)CC1	BoNT-A LC inh2 inconclusive, Bead autofluor 20721
Cc1ccc(-c2nc3c4ccccc4ccn3c2CC2CCCCC2)cc1	none
C[n+]1cn(CC(O)COCc2ccccc2)c2ccccc21 (stereo not drawn)	none
O=C(Cc1ccccc1)N1CCC(c2nc(-c3ccc(F)cc3)no2)CC1	Bead autofluor 16726
COc1ccc(/C=C(\NC(=O)c2ccc(C)cc2)C(=O)Nc2ccc(C(=O)O)cc2)cc1	none
CN1CCN(C(=O)CCCOc2cc(=O)n(C)c3ccccc23)CC1	none
Cc1ccc(S(=O)(=O)N2CCCCC2)cc1NC(=O)c1cnccn1	none
COc1ccc(NC(=O)C2CCN(c3cc(-c4ccccc4)nc4ncnn34)CC2)cc1OC	BoNT-A LC inh2 inconclusive, Bead autofluor 20978
CCOc1ccc(CCNC(=O)CS(=O)Cc2nc(-c3ccccc3C)oc2C)cc1OCC (stereo not drawn)	Bead autofluor 20576
O=C(Cc1ccsc1)NCc1ccccc1F	none
Cc1nn(-c2ccccc2)c2c1C(c1ccco1)C(C#N)=C(N)O2 (stereo not drawn)	BoNT-A LC inh2 inconclusive, Bead autofluor 23537
O=C(c1ccco1)N(c1ccccn1)c1ccccn1	BoNT-A LC inh2 inconclusive, Bead autofluor 22821
Cc1ccc(C)c(NC(=O)c2ccc(N(C)S(C)(=O)=O)cc2)c1	Bead autofluor 20420
CC(=O)Nc1ccc(NC(=O)C2CCCN(c3ncccn3)C2)cc1 (stereo not drawn)	none
O=C1CC(=O)N(c2ccc(Cl)cc2Cl)C(=O)N1	Bead autofluor 21690
CCN(CC)CCNC(=O)C(C)c1nn(CC)c(=O)c2ccccc12 (stereo not drawn)	Bead autofluor 22461
CN(C)C(=O)c1nc2ccc(Cl)cn2c1CN1CCCC(OCc2cccnc2)C1 (stereo not drawn)	none
CCCc1cn(S(=O)(=O)c2ccc(OC)cc2OC)nc1N	Bead autofluor 17146
O=C(C(=S)N1CCOCC1)c1c[nH]c2ccccc12	none
CC1CCCC(C(=O)O)N1C(=O)CCSC(=O)c1ccccc1 (stereo not drawn)	Bead autofluor 22094
CNC(=O)c1[nH]cnc1C(=O)Nc1ccccn1	none
O=C(CN(c1ccc(F)cc1)S(=O)(=O)c1ccc2c(c1)OCCO2)NCC1CCCO1 (stereo not drawn)	Bead autofluor 22449
O=C(NCC1CCCO1)C1CC(c2ccc(Cl)c(Cl)c2)=NO1 (stereo not drawn)	none
O=C1CCC(C(=O)OCc2c(Cl)cccc2Cl)N1 (stereo not drawn)	Bead autofluor 20438
COc1ccc(C2C(C(=O)NCc3ccccc3)=C(C)Nc3ncnn32)cc1OC (stereo not drawn)	Bead autofluor inconclusive
CC1CCCCC1NC(=O)c1ccc(NC2=NC3CS(=O)(=O)CC3S2)cc1 (stereo not drawn)	none
N#CC1=C(SCc2ccccc2)NC(=O)CC1c1ccco1 (stereo not drawn)	Bead autofluor 20548
O=C(NCc1n[nH]c(=S)n1-c1ccc(Cl)c(Cl)c1)c1ccco1	none
CCOC(=O)c1sc2ccc(S(=O)(=O)N3CC(C)CC(C)C3)cc2c1N (stereo not drawn)	none
CCN(CC)c1ccc(C(=O)c2ccccc2C(=O)O)c(O)c1	BoNT-A LC inh2 inconclusive, Bead autofluor 23518
Cc1cccc(N2CCN(C(=O)c3ccc(CS(=O)(=O)c4ccccc4C)o3)CC2C)c1 (stereo not drawn)	BoNT-A LC inh2 inconclusive, Bead autofluor 21673
O=C(CSc1nnc(-c2cccnc2)n1Cc1ccccc1)N1CCOCC1	BoNT-A LC inh2 inconclusive, Bead autofluor 24649
Cc1cc(S(=O)(=O)N2CCCCC2)c(C)s1	none
CCCCn1c(N)c(Sc2ccccc2)c(=O)[nH]c1=O	Bead autofluor 25818
CCc1ccc([C@H]2C(C(=O)O)=C[C@@H](CC3CCCC3)N2S(=O)(=O)c2ccc(C)cc2)cc1	none
CCCCN(C=O)c1c(CC)nc2c(OCC(=O)c3ccc(F)cc3)cccn12	none
O=[N+]([O-])c1ccc(/C=N/n2c(C3CCCCC3)n[nH]c2=S)cc1	BoNT-A LC inh2 inconclusive, Bead autofluor 22651
CCN(CC)CC(=O)c1ccc(-c2ccccc2)cc1	none
COc1ccc(NC(=O)COc2ccc(N(C)S(=O)(=O)c3ccc(Cl)cc3)cc2)cc1OC	BoNT-A LC inh2 inconclusive, Bead autofluor inconclusive
COc1ccccc1OCC(=O)Nc1ccc(S(=O)(=O)N2CCCC2)cc1	none
CCOc1ccccc1N=Nc1c(C)[nH]n(C(N)=S)c1=O	BoNT F protease 56.5
O=C(Nc1ccc2c(c1)OCO2)N1CCN(c2ccccc2)CC1	none
CCOC(=O)c1sc(=S)n(-c2ccccc2)c1N(C(C)=O)C(C)=O	none
COc1ccc(C(=O)NCCn2cc(SCC(=O)Nc3cc(C)on3)c3ccccc32)cc1OC	BoNT F protease inconclusive
O=C(OCC(=O)N1CCc2ccccc2C1)c1cccs1	none
O=C(c1n[nH]c2ccccc12)N1CCN(c2ccc(F)cc2)CC1	none
CNC(=O)CSc1nnc(-c2ccco2)n1-c1ccccc1OC	none
Cc1ccc(-n2nnnc2-c2ccco2)cc1	none
Cn1c(SCC(=O)N2CCCCC2)nnc1-c1ccc(S(=O)(=O)N2CCOCC2)cc1	Bead autofluor 17538
COn1c(SC(C)C)nc2ccccc2c1=O	none
COc1ccccc1N1CCN(C(=O)CCC(=O)N2CCN(c3ccccc3OC)CC2)CC1	none
